Test results published in PubChem BioAssay (NCI).
This is part of a sample that, as a whole, favours compounds with a hit. Of some 79,000 tested, about 15% had one in any assay. Activity calls are given as the source filed them. Cut-off read from the data, not from the text of the source: active = growth inhibition above about 70%; inactive = the rest.

Tests used:
[1] = NCI Yeast Anticancer Drug Screen. Data for the wt2 strain (AID 169); settings: S. cerevisiae wt2 strain growth inhibition, hits give high values
Procedure, shortened: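 Genetically defined yeast strains from a DNA-repair/cell-cycle panel were used. Compound-exposed yeast growth was measured, and the inhibition was calculated relative to vehicle treatment.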

[2] = NCI Yeast Anticancer Drug Screen. Data for the mlh1 strain (AID 171);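 note: 0% = growth of vehicle-treated control cultures of the same strain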; settings: S. cerevisiae mlh1 strain growth inhibition, hits give high values
Procedure, shortened: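 Here the genetically defined yeast mutant is grown with each compound, and the extent to which its growth falls below that of vehicle-exposed cells is reported.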

[3] = NCI Yeast Anticancer Drug Screen. Data for the sgs1 strain (AID 173);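 note: 0% = growth of vehicle-only control cultures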; settings: S. cerevisiae sgs1 mutant, hits give high values
Procedure, shortened: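 Relative growth inhibition, referenced to vehicle, was determined in a yeast strain with a defined alteration affecting DNA damage repair or cell cycle control after compound exposure.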

[4] = NCI Yeast Anticancer Drug Screen. Data for the mlh1 rad18 strain (AID 175); settings: S. cerevisiae mlh1 rad18 strain growth inhibition, hits give high values
Procedure, shortened: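 In this whole-cell yeast screen, a strain with altered DNA damage repair is challenged with compound, and its growth is measured against matched vehicle-treated controls.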

[5] = NCI Yeast Anticancer Drug Screen. Data for the rad18 strain (AID 177); settings: S. cerevisiae rad18 mutant growth inhibition, hits give high values
Procedure, shortened: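 Screen uses a yeast strain with a defined lesion in DNA damage repair; compound effect is read as loss of growth compared to untreated vehicle cultures.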

[6] = NCI Yeast Anticancer Drug Screen. Data for the rad52 strain (AID 147);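 note: 0% = growth of vehicle-treated control cultures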; settings: S. cerevisiae rad52 mutant growth inhibition, hits give high values
Procedure, shortened: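 Measured: yeast growth inhibition. System: strain with a defined DNA damage repair alteration. Reference: vehicle-treated control cultures.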

[7] = NCI Yeast Anticancer Drug Screen. Data for the wt1 strain (AID 149);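 note: 0% = growth of vehicle-treated wt1 cultures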; settings: S. cerevisiae wt1 strain (SPY 50644) growth inhibition, hits give high values
Procedure, shortened: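 Each compound is tested on wt1 yeast and the loss of growth versus vehicle gives the inhibition value.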

[8] = NCI Yeast Anticancer Drug Screen. Data for the rad50EPP+ strain (AID 151);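 note: 0% = growth of vehicle-treated control cultures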; settings: S. cerevisiae rad50 mutant strain, hits give high values
Procedure, shortened: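 One strain with a rad50 alteration (rad50EPP+) was compound-treated, its growth then compared to that of vehicle controls.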

[9] = NCI Yeast Anticancer Drug Screen. Data for the mgt1 strain (AID 153); settings: S. cerevisiae mgt1 mutant growth inhibition, hits give high values
Procedure, shortened: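 After exposure of the mgt1 yeast mutant to compound, growth was measured and reported as inhibition compared with vehicle controls.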

[10] = NCI Yeast Anticancer Drug Screen. Data for the rad50 strain (AID 155);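 note: 0% = growth of vehicle-only cultures of the same strain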; settings: S. cerevisiae rad50 strain growth inhibition, hits give high values
Procedure, shortened: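 Vehicle-treated cultures provide the reference for the growth inhibition reported for compound-exposed, repair-deficient yeast.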

[11] = NCI Yeast Anticancer Drug Screen. Data for the mec2-1 strain (AID 157); settings: S. cerevisiae mec2-1 strain, hits give high values
Procedure, shortened: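 Test agents were screened against the mec2-1 yeast strain, with defined DNA repair or cell cycle alteration. Growth was scored as inhibition against vehicle-only controls.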

[12] = NCI Yeast Anticancer Drug Screen. Data for the rad14 strain (AID 159);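 note: 0% = growth of vehicle-treated control cultures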; settings: S. cerevisiae rad14 strain growth inhibition, hits give high values
Procedure, shortened: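 Inhibition of growth is reported for a repair-deficient yeast mutant following compound treatment, calculated relative to cultures that received vehicle.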

[13] = NCI Yeast Anticancer Drug Screen. Data for the sgs1 mgt1 strain (AID 161);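 note: 0% = growth of cultures given vehicle only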; settings: S. cerevisiae sgs1 mgt1 strain, hits give high values
Procedure, shortened: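 Mutant yeast exposed to compound; growth scored against vehicle-only wells.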

[14] = NCI Yeast Anticancer Drug Screen. Data for the CLN2oe strain (AID 163);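 note: 0% = growth of vehicle-only control cultures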; settings: S. cerevisiae CLN2oe strain, hits give high values
Procedure, shortened: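 Here, growth inhibition in a cell-cycle-altered yeast strain after compound exposure was quantified against vehicle control growth.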

[15] = NCI Yeast Anticancer Drug Screen. Data for the cln2 rad14 strain (AID 165);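 note: 0% = growth equal to vehicle treated cultures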; settings: S. cerevisiae cln2 rad14 strain, hits give high values
Procedure, shortened: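 Growth of compound-exposed yeast (cln2 rad14 genotype) measured and expressed as inhibition relative to vehicle.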

[16] = NCI Yeast Anticancer Drug Screen. Data for the bub3 strain (AID 167); settings: S. cerevisiae bub3 mutant strain, hits give high values
Procedure, shortened: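 Mutant yeast screening strain plus compound; vehicle-treated cultures serve as the 0% inhibition reference.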

[17] = at 5.0 µM (retest, dose inferred, filed as 0.5)
[18] = at 50.0 µM (retest, dose inferred, filed as 5.0)

Measured: growth inhibition

C=COC(=O)N[C@H]1CCc2cc(OC)c(OC)c(OC)c2-c2ccc(SC)c(=O)cc21
active: [1]; at 100.0 µM 76% | [2]; at 100.0 µM 84% | [3]; at 100.0 µM 73% | [5]; at 100.0 µM 75%
inactive: [1]; at 1.2 µM -3% | [1]; at 3.7 µM -4% | [1]; at 11.0 µM -3% | [1]; at 33.0 µM 1% | [2]; at 1.2 µM 1% | [2]; at 3.7 µM -1% | [2]; at 11.0 µM 0% | [2]; at 33.0 µM 12% | [3]; at 1.2 µM -2% | [3]; at 3.7 µM -3% | [3]; at 11.0 µM 1% | [3]; at 33.0 µM 14% | [4]; [17] -8% | [4]; [18] 30% | [4]; at 50.0 µM 29.1% | [5]; at 1.2 µM -2% | [5]; at 3.7 µM 0% | [5]; at 11.0 µM 3% | [5]; at 33.0 µM 13%

Cc1cc(O)c(C(C)C)cc1SC#N
active: [6]; at 100.0 µM 98% | [7]; at 100.0 µM 99% | [8]; at 100.0 µM 89% | [9]; at 100.0 µM 99% | [10]; [17] 91% | [10]; [18] 98% | [10]; at 50.0 µM 89.1% | [10]; at 100.0 µM 98% | [11]; [17] 96% | [11]; [18] 99% | [11]; at 50.0 µM 91.1% | [11]; at 100.0 µM 98% | [12]; at 100.0 µM 99% | [13]; [18] 97% | [13]; at 50.0 µM 91.9% | [14]; at 100.0 µM 98% | [15]; [18] 98% | [15]; at 50.0 µM 90.3% | [16]; [17] 72% | [16]; at 11.0 µM 91% | [16]; [18] 98% | [16]; at 50.0 µM 90.5% | [16]; at 100.0 µM 98% | [1]; at 100.0 µM 98% | [2]; at 100.0 µM 98% | [3]; at 100.0 µM 98% | [4]; [17] 81% | [4]; [18] 99% | [4]; at 50.0 µM 89% | [5]; at 100.0 µM 98%
inactive: [6]; at 1.2 µM 2% | [6]; at 3.7 µM -12% | [6]; at 11.0 µM 62% | [6]; at 33.0 µM 34% | [7]; at 1.2 µM -15% | [7]; at 3.7 µM 1% | [7]; at 11.0 µM 43% | [7]; at 33.0 µM 36% | [8]; at 1.2 µM -12% | [8]; at 3.7 µM -5% | [8]; at 11.0 µM 1% | [8]; at 33.0 µM 10% | [9]; at 1.2 µM -3% | [9]; at 3.7 µM -13% | [9]; at 11.0 µM 54% | [9]; at 33.0 µM 40% | [10]; at 1.2 µM -24% | [10]; at 3.7 µM -15% | [10]; at 11.0 µM 67% | [10]; at 33.0 µM 19% | [11]; at 1.2 µM -26% | [11]; at 3.7 µM -25% | [11]; at 11.0 µM 68% | [11]; at 33.0 µM 24% | [12]; at 1.2 µM -4% | [12]; at 3.7 µM 0% | [12]; at 11.0 µM 55% | [12]; at 33.0 µM 46% | [13]; [17] -5% | [14]; at 1.2 µM 12% | [14]; at 3.7 µM -17% | [14]; at 11.0 µM 68% | [14]; at 33.0 µM 54% | [15]; [17] 65% | [16]; at 1.2 µM 3% | [16]; at 3.7 µM 50% | [16]; at 33.0 µM 34% | [1]; at 1.2 µM -11% | [1]; at 3.7 µM -24% | [1]; at 11.0 µM 52% | [1]; at 33.0 µM 36% | [2]; at 1.2 µM -19% | [2]; at 3.7 µM -5% | [2]; at 11.0 µM 58% | [2]; at 33.0 µM 33% | [3]; at 1.2 µM -30% | [3]; at 3.7 µM -24% | [3]; at 11.0 µM 65% | [3]; at 33.0 µM 28% | [5]; at 1.2 µM 12% | [5]; at 3.7 µM 2% | [5]; at 11.0 µM 59% | [5]; at 33.0 µM 40%

CCC(OC(C)=O)C1CC(C(C)C)CCC1C (centres undefined)
inactive: [6]; at 1.2 µM 1% | [6]; at 3.7 µM 2% | [6]; at 11.0 µM 4% | [6]; at 33.0 µM -73% | [6]; at 100.0 µM 22% | [7]; at 1.2 µM -1% | [7]; at 3.7 µM -1% | [7]; at 11.0 µM -2% | [7]; at 33.0 µM 2% | [7]; at 100.0 µM 44% | [8]; at 1.2 µM 0% | [8]; at 3.7 µM 0% | [8]; at 11.0 µM 15% | [8]; at 33.0 µM 46% | [9]; at 1.2 µM -1% | [9]; at 3.7 µM 0% | [9]; at 11.0 µM 0% | [9]; at 33.0 µM 5% | [10]; at 1.2 µM 4% | [10]; at 3.7 µM -43% | [10]; [17] 3% | [10]; at 11.0 µM 5% | [10]; at 33.0 µM 4% | [10]; [18] 9% | [10]; at 50.0 µM -15.1% | [10]; at 100.0 µM 53% | [11]; at 1.2 µM 2% | [11]; at 3.7 µM 3% | [11]; [17] 4% | [11]; at 11.0 µM 6% | [11]; at 33.0 µM 9% | [11]; [18] 34% | [11]; at 50.0 µM 24.2% | [12]; at 1.2 µM 0% | [12]; at 3.7 µM 0% | [12]; at 11.0 µM 5% | [12]; at 33.0 µM 17% | [13]; [17] -7% | [13]; [18] 39% | [13]; at 50.0 µM 21.8% | [14]; at 1.2 µM -4% | [14]; at 3.7 µM -5% | [14]; at 11.0 µM 2% | [14]; at 33.0 µM 0% | [14]; at 100.0 µM 5% | [15]; [17] 9% | [16]; at 1.2 µM -2% | [16]; at 3.7 µM -1% | [16]; [17] 0% | [16]; at 11.0 µM -3% | [16]; at 33.0 µM -2% | [16]; [18] 29% | [16]; at 50.0 µM 21.4% | [1]; at 1.2 µM -1% | [1]; at 3.7 µM 7% | [1]; at 11.0 µM 0% | [1]; at 33.0 µM -3% | [1]; at 100.0 µM 40% | [2]; at 1.2 µM 0% | [2]; at 3.7 µM 1% | [2]; at 11.0 µM 4% | [2]; at 33.0 µM 8% | [2]; at 100.0 µM 54% | [3]; at 1.2 µM -1% | [3]; at 3.7 µM 1% | [3]; at 11.0 µM 6% | [3]; at 33.0 µM 18% | [4]; [17] -1% | [4]; [18] 19% | [4]; at 50.0 µM 27.6% | [5]; at 1.2 µM 2% | [5]; at 3.7 µM 2% | [5]; at 11.0 µM 4% | [5]; at 33.0 µM 11%
active: [8]; at 100.0 µM 96% | [9]; at 100.0 µM 82% | [11]; at 100.0 µM 76% | [12]; at 100.0 µM 99% | [15]; [18] 73% | [15]; at 50.0 µM 72.2% | [16]; at 100.0 µM 84% | [3]; at 100.0 µM 95% | [5]; at 100.0 µM 83%
